Screening data (PubChem BioAssay)
TEAD-YAP inh: TEAD-YAP interaction inhibition, primary screen, TEAD-YAP interaction inhibitor project, luminescence, HEK-TIYL cells; 640,000 tested, 1.4% active; AID 1259422, 2018; TEAD-Gal4/YAP UAS-luciferase luminescence; inhibition, % at 9.12 µM; in the data active = inhibition above about 32%;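 also: 0% = median of test compound wells and 100% = reference inhibitor wells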
MITF inh: MITF inhibitors, primary screen, biochemical, AlphaScreen, human; inhibition, % at 2.6 µM; AlphaScreen MITF homodimerization, bead proximity signal; 650,000 tested, 0.91% active; in the data active = inhibition above about 50%;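 also: 0% = vehicle wells with protein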
FBW7 activator: FBW7 E3 ligase activators, primary screen, biochemical, AlphaScreen, human. AlphaScreen FBW7–phospho-cyclin E peptide binding, activator screen. F-box/WD repeat-containing protein 7 (Homo sapiens), Q969H0. normalized activity (activation), % at 26.1 µM. 650,000 tested, 0.13% active. AID 1259310, 2017; in the data active = normalized activity above about 1.9%;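 also: purified mutant Fbw7 with reduced substrate affinity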
GPR151 activ: activators of human GPR151, primary screen, cell-based, PathHunter beta-arrestin, luminescence; G-protein coupled receptor 151 (Homo sapiens), Q8TDV0; PathHunter beta-arrestin GPR151 cells; activation, % at 11.2 µM; 650,000 tested, 1% active; AID 1508602, 2020; in the data active = activation above about 4.9%;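 also: 0% = median of compound wells and 100% = cells with positive control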
Target sequence (Q8TDV0 whole entry, looked up): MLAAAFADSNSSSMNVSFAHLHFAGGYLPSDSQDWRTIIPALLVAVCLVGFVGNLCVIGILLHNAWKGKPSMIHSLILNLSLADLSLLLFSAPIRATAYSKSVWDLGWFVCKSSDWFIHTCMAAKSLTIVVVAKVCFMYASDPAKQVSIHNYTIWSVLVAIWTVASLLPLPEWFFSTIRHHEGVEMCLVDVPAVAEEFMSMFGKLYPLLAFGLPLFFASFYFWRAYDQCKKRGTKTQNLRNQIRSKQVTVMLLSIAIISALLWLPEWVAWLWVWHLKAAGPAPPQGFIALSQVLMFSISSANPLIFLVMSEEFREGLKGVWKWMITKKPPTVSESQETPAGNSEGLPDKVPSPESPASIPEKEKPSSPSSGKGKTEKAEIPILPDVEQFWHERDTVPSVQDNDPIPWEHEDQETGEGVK
GPR151 confirm: GPR151 activators, triplicate retest, confirmation, cell-based, PathHunter beta-arrestin, luminescence | shares compounds with GPR151 activ | GPR151 PathHunter beta-arrestin cells, 90 min; % of EA-reagent control over plate median | activation, % at 11.2 µM | 6,700 tested, under 10 active | AID 1508609, 2020;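 active = mean percent activation across replicates above the confirmation screen cutoff of 4.91%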
GPR119 counter: GPR119 activators in beta-arrestin cells, counter-screen for GPR151 activator project, cell-based, PathHunter beta-arrestin, luminescence, triplicate | shares compounds with GPR151 activ | 90 min; 0 = compound-well median, 100 = enzyme-acceptor control | activation, % at 11.2 µM | 6,700 tested, 0.3% active;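 active = mean percent activation in the counterscreen above 29.09%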;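 also: counterscreen on off-target GPR119 to flag nonselective hits from the GPR151 activator screen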
* = called active by the depositor; . = no result shown; ! = not active in a repeat. Compounds with a hit are over-represented: about 3.5% of the library has one in this group of screens.

SMILES	TEAD-YAP inh	MITF inh	FBW7 activator	GPR151 activ	GPR151 confirm	GPR119 counter
CCSc1nc2sccn2c(=O)c1C(=O)NCc1ncc(C(F)(F)F)cc1Cl	11.0	19.8	0.0	-0.4	.	.
COc1ccc(OC)c(C(C)NC(=O)c2ccccc2Cl)c1 (stereo not drawn)	5.4	11.4	0.1	14.9*	0.6	15.1
O=C(CSc1nc(Nc2ccc(F)c(F)c2)c2ccccc2n1)c1ccc(F)cc1	13.2	4.7	0.1	5.1*	-0.9	0.4
CN(C)CCNC(=S)Nc1ccc(C(=O)O)cc1	0.4	-3.3	0.1	10.2*	0.2	-3.9
CCOC(=O)C1=C(C)N=C2SCC(=O)N2C1c1ccc(OC)c2ccccc12 (stereo not drawn)	7.4	2.2	-0.1	2.4	.	.
CCOCCOC(=O)c1ccc(NC(=O)COc2ccccc2)cc1	9.3	-5.6	0.1	5.0*	-0.8	-12.3
CC1(C)Oc2ccc(C(=O)N3CCCCCC3)cc2N(CC(=O)NCc2ccccc2)C1=O	-4.8	-9.9	-0.1	0.7	.	.
COc1ccccc1OC(C)C(=O)NC1CCCCC1 (stereo not drawn)	-4.5	-12.1	-0.2	6.4*	-1.0	-6.6
O=c1c2ccccc2nc(SCc2ccc(F)cc2Cl)n1CC1CCCO1 (stereo not drawn)	-5.5	-6.8	-0.1	0.3	.	.
CN1C(=O)c2ccc(NC(=O)c3ccc4c5c(cccc35)CC4)cc2C1=O	-8.4	14.5	0.6	0.5	.	.
COc1cccc(-c2cc(=O)c3ccccc3o2)c1N	-53.0	-11.2	0.0	-1.5	.	.
O=C(N/N=C/c1cccc2ccccc12)c1ccccc1[N+](=O)[O-]	3.3	10.4	0.0	10.8*	-0.3	-4.5
CC(=O)N1CCC(N(C(=O)C2CCN(c3ccc(C(F)(F)F)cn3)CC2)C2CC2)CC1	-2.7	16.4	-0.2	5.5*	-0.6	-3.3
COc1cc(C=Nc2ccc(C)c(F)c2)ccc1OC(C)=O	4.5	-9.0	0.1	34.4*	0.1	-11.4
Cc1ccc(C)c(N2CCN(C(=O)CCc3nc(-c4ccccc4F)no3)CC2)c1	-2.7	-2.2	-0.2	5.5*	1.2	9.2
CC(=O)Nc1ccc(S(=O)(=O)N2CCN(Cc3ccccc3[N+](=O)[O-])CC2)cc1	2.6	-4.9	-0.1	0.6	.	.
CCNc1cc(N2CCN(C)CC2)c2noc3c2c1C(=O)c1ccccc1-3	4.9	16.1	-0.4	-1.3	.	.
C#CCSc1nsc(NC(=O)Nc2cccc(F)c2)n1	35.5*	0.7	0.1	7.1*	0.7	-0.9
CCCCC[C@@](C)(O)/C=C/[C@@H]1C(C/C=C\CCCC(=O)O)[C@@H](O)C[C@H]1O (stereo partly drawn)	.	10.2	.	7.1*	0.2	7.3
CN(CCO)C(=O)c1cc(COc2cccc3cnccc23)on1	-5.0	19.1	0.2	6.7*	1.2	-2.6
Cc1ccc(NC(=O)c2ccc(F)c(S(=O)(=O)N(CCc3ccccc3)Cc3ccccc3)c2)cc1F	-6.0	15.8	0.9	1.0	.	.
Cc1ccc(C(=O)Nc2ccc(NC(=O)c3ccncc3)cc2)cc1	4.3	2.2	-0.1	4.8	.	.
COc1ccccc1NC(=O)C1C2C=CC(C3CC23)C1C(=O)O (stereo not drawn)	5.5	14.7	-0.1	12.4*	-0.4	1.1
CC(=O)c1cc(C#N)c(SCC(=O)Nc2ccc(C(N)=O)cc2)nc1C	7.1	-5.7	-0.1	-0.8	.	.
c1cncc(CN2CCC(n3cnc4cccnc43)CC2)c1	-16.1	6.7	0.1	-1.2	.	.
CCCCCCCCCCCCCCCC(=O)NCCO	11.4	-8.9	0.3	9.1*!	0.0	10.6
CCOc1cc(C(=O)Nc2ccc(O)c(-c3nc4ccccc4o3)c2)cc(OCC)c1OCC	-11.5	-13.7	0.0	0.1	.	.
CC(C)(C)n1nc(-c2ccccc2)c2c(N)ncnc21	.	.	.	5.2*	0.1	-0.9
O=C1NC(=S)/C(=C\c2ccccc2F)S1	-0.6	9.4	-0.1	7.2*	0.1	23.0
